In the supplement of paper PMC10981050:
Where “and” joins values, the source holds several entries; their conditions need not be identical. Equal values may be shown once. Where a name gives a salt, the structure may show the parent alone.

Assays:
Assay in all cases: cell viability relative to vehicle control; higher = less cytotoxic
Details in all cases: 10 µM
[1] = system: K562
Summary of the method: (§1)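 Each screen used CRISPR-edited mutant and wild-type clones from four leukaemia lines. Compounds were acoustically dispensed at a single 10 µM dose, and CellTiter-Glo luminescence was read after 48 h with the supernatant first removed. Viability was analysed in Genedata Screener and given as percent of the on-plate vehicle control.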

[2] = system: MARIMO
Summary of the method: as §1

[3] = system: MOLM14
Summary of the method: as §1

[4] = system: OCI-AML2
Summary of the method: as §1

| SMILES | cell viability ([1]; SRSF2 genotype: SRSF2 P95H/wt) | cell viability ([1]; SRSF2 genotype: SRSF2 wt/wt) | cell viability ([2]; SRSF2 genotype: SRSF2 P95H/wt) | cell viability ([2]; SRSF2 genotype: SRSF2 wt/wt) | cell viability ([3]; SRSF2 genotype: SRSF2 P95H/wt) | cell viability ([3]; SRSF2 genotype: SRSF2 wt/wt) | cell viability ([4]; SRSF2 genotype: P95H/wt) | cell viability ([4]; SRSF2 genotype: wt/wt) |
| --- | --- | --- | --- | --- | --- | --- | --- | --- |
| CC(C)Oc1ccc2c(=O)c(-c3ccccc3)coc2c1 [Ipriflavone] | 88.2% and 88.5% | 94% | 85.2% | 88.1% | 110% | 113% | 71.6% | 75.8% |
| CCOC(=O)c1cnc2ccc(-c3cncc(NS(=O)(=O)c4ccccc4)c3)cn12 | 22.4% and 35.9% | 34.2% | 17.1% | 20% | 3.14% | 4.38% | 2.77% | 9.47% |
| C=CC(=O)N1CC[C@@H](Oc2nc(Nc3ccc(N4CCC(N5CCN(C)CC5)CC4)cc3)c(C(N)=O)nc2CC)C1 [ASP8273 (Naquotinib)] | 51.2% and 34.1% | 47.1% | 26.7% | 29.7% | 8.47% | 10.5% | 20.4% | 24.4% |
| COc1cc(C(=O)O)ccc1O [Vanillic acid] | 103% and 97.7% | 111% | 98.9% | 105% | 102% | 108% | 104% | 113% |
| CCN(CC)CC(O)CNc1ccc(NCC2CO2)c2c1C(=O)c1ccccc1C2=O (stereo not drawn) | 1.64% and 0.64% | 3.62% | 1.76% | 2.11% | 2.26% | 0.31% | 0.66% | 0.95% |
| O=c1c2ccccc2nc(C=Cc2cccnc2)n1Cc1ccccc1 | 86.8% and 86.9% | 79.8% | 74.3% | 90.1% | 78.5% | 82.6% | 78.4% | 75.9% |
| CN(CCN1CCC(OC(=O)Nc2ccccc2-c2ccccc2)CC1)C(=O)c1ccc(CN2CCC(C(N)=O)CC2)cc1 [Revefenacin] | 94.7% and 89.9% | 92.8% | 82.7% | 90.8% | 87.1% | 92.2% | 83.2% | 83.5% |
| COc1ncnc(NS(=O)(=O)c2ccc(N)cc2)c1OC [Sulfadoxine (Sulphadoxine)] | 103% and 107% | 98.1% | 104% | 105% | 95.4% | 100% | 98.5% | 96.3% |
| CC(=O)[C@@]1(O)CC[C@H]2[C@@H]3C[C@H](C)C4=CC(=O)CC[C@]4(C)[C@H]3CC[C@@]21C [Medroxyprogesterone] | 97.3% and 90.1% | 91.8% | 74% | 92.8% | 103% | 100% | 103% | 104% |
| O=C(O)C1=CO[C@@H](O[C@@H]2O[C@H](CO)[C@@H](O)[C@H](O)[C@H]2O)[C@H]2[C@@H]1C=C[C@]2(O)CO [Monotropein] | 110% and 104% | 107% | 101% | 106% | 104% | 104% | 90.7% | 103% |
| C=CC(=O)N1CC/C(=C\c2ccc(F)c([N+](=O)[O-])c2)C(=O)/C(=C/c2ccc(F)c([N+](=O)[O-])c2)C1 | 2.41% and 0.35% | 0.44% | 0.25% | 0.39% | 0.29% | 0.29% | 0.26% | 0.35% |
| CN(C)C/C=C/C(=O)Nc1ccc(C(=O)Nc2cccc(Nc3ncc(Cl)c(-c4c[nH]c5ccccc45)n3)c2)cc1 | 12.4% and 22.2% | 16.8% | 0.73% | 1.23% | 0.23% | 0.21% | 0.37% | 0.63% |
| CC(=CCNc1ncnc2c1ncn2C1OC(CO)C(O)C1O)CO (stereo not drawn) [trans-Zeatin-riboside] | 107% and 105% | 108% | 99.7% | 110% | 104% | 105% | 116% | 117% |
| O=CCc1ccccc1 [Phenylacetaldehyde] | 99.4% and 97.2% | 92.8% | 97.5% | 95.2% | 107% | 97.2% | 99.5% | 93.5% |
| CCN(CC)Cc1cc(Nc2ccnc3cc(Cl)ccc23)ccc1O [Amodiaquine hydrochloride] | 80.3% and 76.8% | 74% | 61% | 67.4% | 40.2% | 31.1% | 39% | 33.4% |
| COc1cc(O)c2c(c1)C(=O)c1cc(C)cc(O)c1C2=O [Rheochrysidin (Physcione)] | 96.9% and 101% | 95.5% | 98.4% | 111% | 102% | 103% | 92.5% | 102% |
| O=C(Nc1cccnc1)c1cc(-c2ccnc(F)c2)ccc1OCc1ccccc1 | 97.4% and 102% | 94.6% | 97.5% | 102% | 104% | 98.7% | 95.8% | 95.6% |
| O=C(CCCCCN1C(=O)c2cccc3cccc(c23)C1=O)NO [Scriptaid] | 1.69% and 12.5% | 11.4% | 4.53% | 4.11% | 0.6% | 0.53% | 0.32% | 0.98% |
| Cc1ncc(CO)c(CO)c1O [Pyridoxine hydrochloride] | 104% and 103% | 111% | 104% | 112% | 105% | 110% | 104% | 96.7% |
| C=CC(=O)Nc1ccc2ncnc(Nc3cccc(Br)c3)c2c1 | 66% and 72.7% | 71.1% | 70% | 86.8% | 61.6% | 81.3% | 50% | 50.9% |
| C=CCc1ccc(O)c(-c2ccc(O)c(CC=C)c2)c1 [Honokiol] | 84.9% and 87.5% | 83.8% | 84.5% | 92.7% | 85.5% | 98.9% | 66.7% | 72.3% |

| SMILES | cell viability ([1]; SRSF2 genotype: SRSF2 P95H/wt) | cell viability ([1]; SRSF2 genotype: SRSF2 wt/wt) | cell viability ([2]; SRSF2 genotype: SRSF2 P95H/wt) | cell viability ([2]; SRSF2 genotype: SRSF2 wt/wt) | cell viability ([3]; SRSF2 genotype: SRSF2 P95H/wt) | cell viability ([3]; SRSF2 genotype: SRSF2 wt/wt) | cell viability ([4]; SRSF2 genotype: P95H/wt) | cell viability ([4]; SRSF2 genotype: wt/wt) |
| --- | --- | --- | --- | --- | --- | --- | --- | --- |
| Cc1cc(SCc2sc(-c3ccc(C(F)(F)F)cc3)nc2C)ccc1OCC(=O)O | 102% and 95.2% | 96.7% | 92% | 103% | 87.6% | 97.3% | 90.4% | 95.4% |
| Fc1cc(-c2cccc3ncc(-c4cnn(C5CCNCC5)c4)nc23)cc(F)c1CN1CCOCC1 | 3.45% and 6.22% | 7.58% | 31.9% | 5.4% | 0.59% | 0.69% | 0.94% | 2.89% |
| CC1=CCC2C(C1)C2(C)C (stereo not drawn) [3-Carene] | 104% and 96% | 106% | 101% | 103% | 100% | 106% | 101% | 112% |
| C[C@@]12CC[C@@H]3[C@@](CC[C@H]4[C@@]3(C)CCC[C@@]4(C)C(=O)O)(CC1=O)C2 [Iso-Steviol] | 100% and 92.9% | 96.7% | 99.4% | 107% | 95% | 94.7% | 88.3% | 101% |
| CCN(CC)CCCC[C@H](NC(=O)[C@H](CC(C)C)NC(=O)[C@H](C)NC(=O)[C@H](Cc1ccccc1)NC(=O)c1ccc(C(C)(C)C)cc1)C(=O)N[C@@H](CO)C(=O)OC | 88.1% and 85% | 84.6% | 86.1% | 99% | 83.2% | 92% | 90.4% | 113% |
| Nc1ncnc2c1ncn2[C@@H]1O[C@H](CO)[C@@H](O)[C@@H]1O [Vidarabine monohydrate] | 105% and 101% | 110% | 86% | 98.5% | 97.6% | 103% | 110% | 119% |
| CC(C)CCN1c2nc(Nc3cc(F)c(O)c(F)c3)ncc2N(C)C(=O)C1C (stereo not drawn) | 49.8% and 63.1% | 64.1% | 33.9% | 35.3% | 11.4% | 4.4% | 16.2% | 20.7% |
| COC(=O)c1c2c(c3ccccc3c1O)OC(C)(C)C=C2 [Rubimaillin] | 86.1% and 90% | 79.6% | 20% | 39.7% | 2.68% | 3.56% | 28.1% | 41.4% |
| CCOC(=O)COc1ccc(/C=C2/SC(=S)NC2=O)cc1OC | 90.9% and 94.4% | 94.3% | 88.8% | 101% | 2.04% | 3.45% | 104% | 91.8% |
| CCc1cc2c(cc1N1CCC(N3CCOCC3)CC1)C(C)(C)c1[nH]c3cc(C#N)ccc3c1C2=O | 91.7% and 98.6% | 105% | 63.9% | 86.3% | 66.7% | 80.5% | 71.7% | 52.2% |
| Cn1cc(-c2[nH]c3cc(NC(=O)[C@H](N)C4CCCCC4)cc4c3c2C=NNC4=O)cn1 | 2.84% and 6.35% | 4.41% | 32.7% | 26.9% | 0.83% | 0.37% | 5.09% | 8.02% |
| CC1(C)S[C@@H]2[C@H](NC(=O)[C@H](NC(=O)N3CCNC3=O)c3ccccc3)C(=O)N2[C@H]1C(=O)O [Azlocillin sodium salt] | 90.4% and 87.6% | 81.5% | 82.3% | 92.1% | 86.4% | 88.6% | 88% | 91.8% |
| Cc1cc(Nc2cc(Cl)nc(Oc3ccc([N+](=O)[O-])cc3)n2)n[nH]1 [Autophinib] | 30.5% and 32.9% | 31.3% | 33.4% | 53.3% | 29.9% | 14.5% | 50% | 47.9% |
| CC(=O)NS(=O)(=O)c1ccc(N)cc1 [Sulfacetamide] | 98.7% and 98.1% | 111% | 90.8% | 96.3% | 103% | 103% | 98.4% | 106% |
| CC1CCC2(C(=O)OC3OC(CO)C(O)C(O)C3O)CCC3(C)C(=CCC4C5(C)CCC(OC6OCC(O)C(O)C6O)C(C)(C)C5CCC43C)C2C1(C)O (stereo not drawn) [Ziyu-glycoside I] | 103% and 96.8% | 99.4% | 101% | 99.9% | 107% | 105% | 99% | 100% |
| CNC(=O)c1cc(Oc2ccc(NC(=O)Nc3cc(C(C)(C)C)nn3-c3ccc4ncccc4c3)c(F)c2)ccn1 [DCC-2036 (Rebastinib)] | 28.3% and 35.4% | 27.5% | 11.8% | 4.62% | 1.63% | 1.54% | 3.03% | 14% |
| COc1ccc2ccc(=O)oc2c1CC=C(C)C [Osthole (Osthol)] | 97.5% and 91.7% | 90.1% | 94.2% | 93.2% | 88.7% | 94.3% | 93.2% | 95.5% |
| CC/C(=C(\c1ccc(O)cc1)c1ccc(OCCNC)cc1)c1ccccc1 [Endoxifen HCl] | 21% and 29.8% | 24.5% | 66% | 59.9% | 23.2% | 29.7% | 17% | 38.1% |
| COc1c2c(cc3oc(COC4OC(CO)C(O)C(O)C4O)cc(=O)c13)OC(C(C)(C)O)C2 (stereo not drawn) [Prim-o-glucosylcimifugin] | 83.8% and 84.2% | 88.3% | 84% | 94% | 88.3% | 88.2% | 91.8% | 98.1% |
| CN(CCOc1ccc(CC2SC(=O)NC2=O)cc1)c1ccccn1 (stereo not drawn) [Rosiglitazone HCl] | 100% and 101% | 97.4% | 102% | 115% | 103% | 109% | 102% | 105% |
